# According to publication PMC4336329 (PLoS ONE, 2015):
# Hit rate of the full screen: of about 310,000 compounds, about 2,200 (0.71%) showed an effect of 50% or more. Effects have a minus sign here. The entries come from a sample that favours strong results as a whole.
# Molecular target: human ether-à-go-go-related gene (hERG) potassium channel (human, UniProt Q12809)
# Test: primary screen, population patch clamp on CHO cells stably expressing hERG; higher = less effect of the substance
# Chain of human ether-à-go-go-related gene (hERG) potassium channel (Q12809 whole entry, looked up): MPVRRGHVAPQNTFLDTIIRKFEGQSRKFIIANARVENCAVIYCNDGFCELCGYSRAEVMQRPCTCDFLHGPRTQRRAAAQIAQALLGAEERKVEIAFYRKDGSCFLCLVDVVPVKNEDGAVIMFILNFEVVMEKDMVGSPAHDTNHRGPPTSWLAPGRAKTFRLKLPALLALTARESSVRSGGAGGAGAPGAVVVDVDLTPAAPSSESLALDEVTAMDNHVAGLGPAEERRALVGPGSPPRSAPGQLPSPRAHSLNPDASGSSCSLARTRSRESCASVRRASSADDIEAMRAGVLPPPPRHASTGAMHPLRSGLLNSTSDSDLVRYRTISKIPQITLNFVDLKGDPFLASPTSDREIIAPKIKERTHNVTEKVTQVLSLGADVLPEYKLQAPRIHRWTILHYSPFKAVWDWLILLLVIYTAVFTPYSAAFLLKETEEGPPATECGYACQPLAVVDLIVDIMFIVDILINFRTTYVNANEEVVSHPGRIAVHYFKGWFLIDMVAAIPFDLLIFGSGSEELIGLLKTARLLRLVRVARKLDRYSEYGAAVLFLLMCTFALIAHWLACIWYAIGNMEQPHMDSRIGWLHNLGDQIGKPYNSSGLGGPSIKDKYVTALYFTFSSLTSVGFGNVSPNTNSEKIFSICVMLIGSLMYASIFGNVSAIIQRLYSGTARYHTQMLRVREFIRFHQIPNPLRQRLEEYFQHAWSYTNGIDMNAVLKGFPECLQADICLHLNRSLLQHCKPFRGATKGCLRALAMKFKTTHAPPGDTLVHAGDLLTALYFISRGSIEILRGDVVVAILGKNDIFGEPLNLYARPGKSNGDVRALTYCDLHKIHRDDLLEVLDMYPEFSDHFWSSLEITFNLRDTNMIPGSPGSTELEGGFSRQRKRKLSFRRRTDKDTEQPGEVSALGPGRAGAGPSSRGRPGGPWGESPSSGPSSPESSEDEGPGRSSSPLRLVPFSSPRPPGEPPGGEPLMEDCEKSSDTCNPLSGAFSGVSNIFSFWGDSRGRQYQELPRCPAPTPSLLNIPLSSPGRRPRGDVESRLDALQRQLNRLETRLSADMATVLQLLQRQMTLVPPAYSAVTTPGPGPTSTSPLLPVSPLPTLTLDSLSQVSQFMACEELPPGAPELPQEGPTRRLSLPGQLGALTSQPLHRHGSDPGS
row,Structure (SMILES),"hERG current change (%, negative = inhibition) at 1uM"
1,Cc1c(O)ccc2c(CN3CCN(C/C=C/c4ccccc4)CC3)cc(=O)oc12,-36.2%
2,Cc1cc(C(=O)N2CC(C)CC(C)C2)n(-c2ccccc2)n1 (stereo not drawn),16.6%
3,COc1ccc(C(=O)C2CCCN(Cc3cnc(C)s3)C2)cc1OC (stereo not drawn),2.68%
4,CC(=O)Nc1ccc(/C=N/NC(=O)CCN2CCN(c3ccccc3)CC2)cc1,5.44%
5,COc1ccc2oc(C(=O)NCc3ccccc3CN3CCCC3)c(C)c2c1,-27.2%
6,COc1cc(OC)cc(C(=O)N2CCC(C(=O)c3ccc(F)cc3)CC2)c1,-1.28%
7,N=c1c2c(ncn1CCCO)Oc1c(ccc3ccccc13)C2c1ccccc1 (stereo not drawn),-20.5%
8,Cc1ccc(N2C(=O)C3CC(c4ccccc4)=C4C5C=CC(C6C(=O)N(c7ccc(C)cc7)C(=O)C56)C4C3C2=O)cc1 (stereo not drawn),-74.5%
9,Cc1ccccc1OCCC(=O)OCC(=O)c1c(N)n(CC(C)C)c(=O)n(C)c1=O,-63.8%
10,COc1ccccc1N1CCN(CC(=O)c2ccc(F)cc2)CC1.Cl,16.7%
11,CSc1nc(NCC(C)C)c2c3c(sc2n1)CN(C)CC3,-9.92%
12,Cc1ccc(Nc2nc(N)nc(CN3CCN(C(=O)c4ccco4)CC3)n2)cc1Cl,-54.1%
13,CCOC(=O)C(C)Oc1cccc2c(=O)n(CC(=O)N3CCCc4ccccc43)ccc12 (stereo not drawn),15.8%
14,CCOC(=O)N1CCN(CC(=O)Nc2ccc([N+](=O)[O-])cc2C(=O)Nc2ccccc2F)CC1,-5.13%
15,CCOC(=O)C1CCN(Cc2cn[nH]c2-c2ccccc2)CC1.O=C(O)C(=O)O,14.2%
16,O=C(CSc1nnnn1-c1ccccc1)NCC1(N2CCCCC2)CCCCC1,-23.9%
17,CCOC(=O)C1(Cc2ccc(Cl)cc2)CCN(C(C)CCn2cccn2)CC1 (stereo not drawn),-87.1%
18,COc1ccc(C(CCNCc2ccc(N(C)C)cc2)C(C)C)cc1 (stereo not drawn),2.49%
19,COc1ccc(S(=O)(=O)N2CCC(C(=O)NCCc3ccccc3)CC2)cc1,9.96%
20,COc1ccc2nc3ccccc3nc2c1NC(=O)c1ccccc1Cl,-1.38%
21,CCOc1ccc(CN2CCN(Cc3[nH]c4ccccc4c3C)CC2CCO)cc1 (stereo not drawn),-75.2%
22,C=CCNC(=S)N1CCN(c2ccc([N+](=O)[O-])cc2)CC1,-52.1%
23,Cc1cc2c(=O)n(Cc3ccco3)c(SCC(=O)N3CCCc4ccccc43)nc2s1,0.209%

row,Structure (SMILES),"hERG current change (%, negative = inhibition) at 1uM"
1,CCOC(=O)C1(CCOc2ccccc2)CCN(Cc2ccc(F)c(OC)c2)CC1,5.6%
2,COc1ccc(C2=[N+]([O-])C(C)(C)N(O)C2(C)C)cc1,10.1%
3,O=C(Cc1ccc(Br)cc1)Nc1cccc(-c2cn3c(n2)SCC3)c1,12.2%
4,Cc1csc(NC(=O)CCCc2cccs2)n1,1.69%
5,Cc1ccc(C)c2c(N)c3c(nc12)CCCCC3.O=C(O)c1cncc(Br)c1,-51.9%
6,Cc1[nH]n(-c2ccc([N+](=O)[O-])cc2)c(=O)c1C=NCCN1CCN(C(=O)C(C)C)CC1,-19.5%
7,Clc1ccc(CSc2nnc(-c3cccnc3)n2Cc2ccco2)c(Cl)c1,-42.3%
8,CCCCn1c(SCC(=O)N2CCOCC2)nc2ccccc2c1=O,-39.4%
9,O=C(NC(CC(=O)N1CCN(c2ccc([N+](=O)[O-])cc2)CC1)c1ccccc1)c1ccccc1Cl (stereo not drawn),-69%
10,OC(COc1ccc(OCC(O)CN2CCN(Cc3ccccc3)CC2)cc1)CN1CCN(Cc2ccccc2)CC1 (stereo not drawn),6.14%
11,Cc1cc(C(=O)NC2CC(C)(C)Cc3c2cnn3-c2cccc(F)c2)nn1C (stereo not drawn),9.79%
12,CCN1CCN(C(c2ccc(OC)cc2)C(O)C(=O)c2c[nH]c3ccccc23)CC1 (stereo not drawn),-64.4%
13,O=C(c1cc2ccccc2oc1=O)N(Cc1cccs1)Cc1ccccc1Cl,2.42%
14,Cc1ccc2c(CN3CCN(CCO)CC3)cc(=O)oc2c1,-52.1%
15,O=C(CCN1CCN(c2ccccc2F)CC1)Nc1ccccc1Cl,7.43%
16,CCOC(=O)c1c(NC(=O)c2ccc(S(=O)(=O)N3CCOCC3)cc2)sc2c1CC(C)(C)NC2(C)C,11.9%
17,O=C1N(Cc2cccc(Cl)c2)C[C@@H]2C[C@@H](c3cccc4cccnc34)N3CCC[C@@]123,-63.8%
18,Cc1cc(C)c2c(CN3CCN(Cc4ccc5c(c4)OCO5)CC3)cc(=O)oc2c1C,2.67%
19,CC1CC(C)CN(C(=S)SCc2nc(N)nc(Nc3ccccc3)n2)C1 (stereo not drawn),7.72%
20,CC(=O)Nc1ccc(S(=O)(=O)NCc2ccc(C(=O)NCCCN3CCC(C)CC3)cc2)cc1,16.7%
21,COc1cc(Cl)c(CN2CCCC(CO)(Cc3ccccc3)C2)cc1OC (stereo not drawn),-2.72%
22,COC(=O)C1=C(c2ccc(F)cc2OCc2ccccc2)C[C@@H]2CC[C@H]1N2C(=O)NCCNC(C)=O,16.4%
